# PDI inh: inhibitors of human PDI, primary screen, biochemical, turbidity, single point, plate reader; AID 588391, 2011; PDI insulin aggregation turbidity, A650, 90 min; 0.052% of 350,000 active; Protein disulfide-isomerase (Homo sapiens), P07237; inhibition, % at 10 µM;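 active = mean inhibition across replicates of 30% or more, whatever share of single replicates reach that level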
# SIRT5 block: SIRT5 desuccinylase inhibitors, primary screen, biochemical, fluorescence imaging, single point, set 5 | 1.1% of 330,000 active | inhibition, % at 15 µM | Purified SirT5, succinyl-peptide AMC, trypsin-coupled fluorescence; in the data active = inhibition above about 15%
# Rtt109 Vps75: inhibitors of C. albicans Rtt109/Vps75 HAT, primary screen, biochemical, ThioGlo CoA-SH fluorescence, plate reader; AID 540336, 2011; inhibition, % at 34.9 µM; 0.16% of 330,000 active; Histone acetyltransferase RTT109 (Candida albicans (strain SC5314 / ATCC MYA-2876)), …; purified Rtt109/Vps75, 4 h;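 active = inhibition of at least 50% in every replicate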
# Target sequence (Q5AAJ8 whole entry, looked up): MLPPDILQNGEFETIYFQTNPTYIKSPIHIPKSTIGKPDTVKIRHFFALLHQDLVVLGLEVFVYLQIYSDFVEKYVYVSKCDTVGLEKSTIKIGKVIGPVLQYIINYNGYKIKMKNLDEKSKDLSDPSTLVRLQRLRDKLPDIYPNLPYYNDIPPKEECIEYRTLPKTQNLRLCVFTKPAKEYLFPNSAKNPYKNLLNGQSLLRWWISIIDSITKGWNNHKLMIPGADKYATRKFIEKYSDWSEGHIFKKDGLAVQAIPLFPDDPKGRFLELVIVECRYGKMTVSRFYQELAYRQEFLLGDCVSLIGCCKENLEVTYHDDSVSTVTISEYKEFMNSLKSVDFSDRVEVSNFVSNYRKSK
# ERp5 block: inhibitors of ERp5-driven insulin aggregation, primary screen, biochemical, turbidity, absorbance 650 nm, single point; inhibition, % at 9.99 µM; AID 651711, 2012; 0.05% of 350,000 active; Protein disulfide-isomerase A6 (Homo sapiens), Q15084; 90 min;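 active = mean replicate inhibition above about 25%, with every replicate also reaching it, limit read from the data, passing the limit was not always enough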
# DENV2 CPE: inhibitors of DENV2 cytopathic effect, primary screen, cell-based, plate reader, single concentration; DENV2-infected cells, cytopathic effect rescue; CPE inhibition, % at 9.99 µM; 1.7% of 350,000 active; AID 651640, 2012; in the data active = CPE inhibition above about 20%, passing the limit was not always enough; tested in BHK-21 cells;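 note: 0% = median of neutral control wells and 100% = median of positive control wells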
# An asterisk follows results filed as active; x = not tested or not shown. The list is not random: actives were taken first. Their share in the collection is about 2.3%.
SMILES,PDI inh,SIRT5 block,Rtt109 Vps75,ERp5 block,DENV2 CPE
Cc1cc(C)c(-n2nnnc2SCC(=O)c2cccs2)c(C)c1,-0.7,-4.2,60.2*,-0.9,6.7
CN(C)C(=O)c1cccc(-c2ccc([C@@H]3[C@@H](CO)N4C(=O)CN(C(=O)C5CCCCC5)C[C@H]34)cc2)c1,x,-4.0,x,-1.0,39.3*
COc1ccccc1S(=O)(=O)N1C[C@H](O)COC[C@H]2O[C@@H](CC(=O)O)CC[C@@H]21,x,-2.3,x,35.9*,-1.8
COc1ccccc1CN1[C@H](CO)[C@@H](c2ccccc2)C12CN(C(C)=O)C2,x,-3.3,x,-2.6,11.6
C[C@@H]1CN([C@H](C)CO)S(=O)(=O)c2ccc(C#CC3CC3)cc2O[C@H]1CN(C)Cc1ccc(F)cc1,x,16.0*,x,0.7,-7.4
C[C@H]1CN([C@@H](C)CO)C(=O)c2cccc(NC(=O)c3nc4ccccc4s3)c2O[C@@H]1CN(C)C(=O)Nc1ccccc1,x,2.3,x,2.7,3.7
CC(C)CC#Cc1ccc2c(c1)O[C@@H](CN(C)Cc1ccccc1F)[C@H](C)CN([C@H](C)CO)S2(=O)=O,x,22.0*,x,0.1,-3.7
Cc1ccc(CNC(=O)C2CCC(=O)N(CCc3ccccn3)C2)s1 (configuration not stated),1.0,-1.3,1.6,-1.7,33.3*
C[C@@H]1CN([C@H](C)CO)C(=O)c2cc(NS(=O)(=O)c3ccc(F)cc3)ccc2O[C@@H](C)CCCCO[C@@H]1CN(C)Cc1ccncc1,x,2.8,x,-2.9,33.5*
C[C@@H]1CCCCO[C@H](CN(C)CC2CCCCC2)[C@@H](C)CN([C@H](C)CO)C(=O)c2cc(NC(=O)Nc3cccc4ccccc34)ccc2O1,x,1.6,x,6.0,-3.1
CCCC(=O)Nc1nnc(/C=C/c2ccc(OC)cc2)s1,-5.5,-1.3,-0.8,2.4,-5.2
CNC[C@H]1OCCCC[C@@H](C)Oc2ccc(NC(=O)Nc3ccc(F)cc3)cc2C(=O)N([C@@H](C)CO)C[C@H]1C,x,13.2,x,-1.6,-0.2
CCCCCCc1ccc(OCC(=O)OC)cc1OCC(=O)OC,12.2,22.9*,10.1,6.0,-2.4
COCC(=O)N(C)C[C@H]1Oc2cc(-c3ccc(OC)cc3)ccc2S(=O)(=O)N([C@@H](C)CO)C[C@H]1C,x,5.0,x,-2.4,2.1
O=C(Nc1cc(F)ccc1F)N[C@H]1CC[C@H](CCNC(=O)c2cnccn2)O[C@H]1CO,x,1.8,x,-4.6,-8.0
CO[C@H]1CN(C)C(=O)c2cc(NS(=O)(=O)CC(F)(F)F)ccc2OC[C@H](C)NC[C@H]1C,x,0.0,x,-2.3,12.0
CC(=O)Nc1ccc(NC(=O)CSc2nnc(-c3cccs3)n2N)cc1,6.5,0.8,3.7,-0.2,59.6*
C[C@H]1CN([C@@H](C)CO)C(=O)c2cc(NC(=O)CCCCCC(=O)Nc3ccccc3N)ccc2O[C@H]1CN(C)Cc1ccc(Oc2ccccc2)cc1,x,17.1*,x,-6.3,-6.5
Cc1noc(C)c1S(=O)(=O)Nc1ccc2c(c1)CC(=O)N([C@H](C)CO)C[C@H](C)[C@H](CN(C)S(=O)(=O)c1ccccc1)O2,x,-2.8,x,1.1,-0.5
C[C@@H]1CN([C@@H](C)CO)C(=O)Cc2cc(NC(=O)Nc3cccc4ccccc34)ccc2O[C@@H]1CN(C)S(=O)(=O)c1ccccc1,x,-1.1,x,-1.6,2.0
COc1cccc(C2c3[nH]c4ccccc4c3C[C@H]3C(=O)N(c4ccccc4C(=O)N4CCC(C(=O)O)CC4)C(=O)N23)c1 (some centres not stated),x,-0.6,7.4,-2.5,82.7*
C[C@H]1CN([C@@H](C)CO)C(=O)c2cccc(NC(=O)Nc3ccc4c(c3)OCO4)c2O[C@@H]1CN(C)Cc1ccccc1,x,7.4,x,-4.9,39.2*
CC(C)C(=O)Nc1ccc2c(c1)C(=O)N(C)[C@H]1CC[C@H](CC(=O)NCc3ccc(F)cc3)O[C@@H]1CO2,x,1.4,x,-1.9,-16.9
CNC(=O)C[C@@H]1CC[C@@H]2[C@H](COC[C@@H](O)CN2C(=O)Nc2ccc3c(c2)OCO3)O1,x,2.6,x,-1.5,0.1
C[C@H]1CN([C@@H](C)CO)C(=O)c2cc(C#Cc3ccccc3)cnc2O[C@@H]1CN(C)C(=O)CN(C)C,x,2.1,x,-4.0,5.0
CCOC(=O)[C@]12CCCC=C1N(CCC1=CCCCC1)C(=O)[C@H](CC(=O)NCc1cccc3ccccc13)C2,x,-2.2,x,2.3,21.7*
